Drawing on PubChem BioAssay, this text covers outcome and potentiation for 39 molecules.

Activity calls are given as the source filed them.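 How the source made its calls, unless noted: active means primary screen hit whose calcium fluorescence ratio, in both repeats, exceeds the weak agonist control mean by 3 SD; inactive means the rest.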

The subject of one experiment is TRPC4 (transient receptor potential cation channel C4 beta), mouse. The experiment in a line: potentiation of DAMGO EC20 TRPC4 response – cell-based, second round, Fluo-4, HEK293 TRPC4beta/mu-opioid, 1 µM, confirmation (AID 2554;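 active means primary screen hit whose fluorescence ratio, in both repeats, exceeds the weak agonist control mean by 3 SD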). As to conditions: DAMGO EC20, Fluo-4 calcium flux, at 1 µM; hits give high values.
In the case of `CC(C)c1ccc(OCc2ccc(C(=O)N3CCCC3)o2)cc1`, the outcome was inactive.
Still for that read-out and setting: next, `COc1ccc(-n2cc(CNCc3cnc4ccccn34)c(-c3cccc(F)c3)n2)cc1`: “inactive”; `COc1ccc(CCN2C(=S)N(C)C(=O)C2CC(=O)Nc2ccc(F)cc2)cc1` (stereo not drawn): “inactive”; `CCOC(=O)C1=NNC(C(=O)c2ccc(Cl)cc2)C1c1ccc(OC)cc1` (stereo not drawn): “inactive”.
With `Cc1ccc(C(C)C)c(OCCCCN2CCNCC2)c1`, the potentiation was 11% (active).
On to `CCOC(=O)CSc1nc2ccccc2c(=O)n1C1CCCC1`, for which the outcome was inactive.
On the same count and under the same terms, next, `Clc1ccc(Cl)c(OCCCCN2CCNCC2)c1`: “inactive”.
Same read-out and setting: next, `COc1ccc(-c2cc(C(=O)N3CC(C)CC(C)C3)c3ccccc3n2)cc1` (stereo not drawn): “inactive”; `Cn1c(N2CCC(C(N)=O)CC2)nc2c1c(=O)n(Cc1ccc(Br)cc1)c(=O)n2C`: “inactive”.
Same read-out and setting: next, `OC1(c2ccc(Cl)cc2)CN(c2ccccc2)C2=[N+]1CCS2` (stereo not drawn): “inactive”; `CCN(CCCNC(=O)CCCOc1cc(=O)n(C)c2ccccc12)Cc1ccccc1`: “inactive”.
As for `O=C(NN/C(=N/S(=O)(=O)c1ccc(Cl)cc1)c1ccccc1)c1cccc(Cl)c1`, the outcome was inactive.
Turning to `CCn1c2ccc(F)cc2c2nnc(NN)nc21`, the potentiation is 27% (active).
Consider `CCN(CC)CCOCCOc1ccc(Cl)c2ccccc12`, for which the outcome was inactive.
Still for that read-out and setting: next, `O=C(NCCCN1CCCC1=O)c1ccc(CNS(=O)(=O)c2ccc(F)cc2)cc1`: “inactive”; `Cc1noc(C)c1COC(=O)[C@@H](NC(=O)c1ccccc1Cl)C(C)C`: “inactive”.
For `C/C=C/Cn1c(SCCCc2ccccc2)nc2c1c(=O)[nH]c(=O)n2C`, the potentiation was 12% (active).
For `O=[N+]([O-])c1ccc2c(c1)C=C1CCCCC1(N1CCCC1)O2` (stereo not drawn), the outcome was inactive.
With `COc1ccc(CCn2c(=S)[nH]c3cc(C(=O)N4CCOCC4)ccc3c2=O)cc1OC`, the outcome was inactive.
Still for that read-out and setting: next, `CN(C)CCCCOc1cccc(Br)c1`: “inactive”; `CC1=CC(=O)C(C(C)C)=C/C1=N/OS(=O)(=O)c1ccccc1`: “inactive”.
For `O=C1CC(NS(=O)(=O)c2cccs2)CN1c1ccccc1` (stereo not drawn), the result was inactive.
Still for that read-out and setting: next, `OCCNCc1cc(Br)ccc1OCc1ccccc1`: “inactive”.

The subject of a further experiment is TRPC4 beta (transient receptor potential cation channel C4), mouse. The experiment in a line: potentiation of DAMGO EC20 TRPC4 response – cell-based, Fluo-4, HEK293 TRPC4beta/mu-opioid, confirmation (AID 2555). Conditions: DAMGO EC20, Fluo-4 calcium flux, at 10 µM; hits give high values. A general note: Calcium assays in cells follow changes in intracellular calcium, usually with a dye or a luminescent sensor.
In the case of `COC(=O)c1ccccc1NC(=O)c1cnn2cccnc12`, the potentiation was 16% (active).
Still for that read-out and setting: next, `Cc1cc(Cl)ccc1OC(C)C(=O)Nc1ccccc1N1CCOCC1` (stereo not drawn): 25% (active).
Turning to `CC(C(=O)c1ccc(Br)cc1)[n+]1cccc(NC(=O)c2ccccc2)c1` (stereo not drawn), the result was inactive.
On to `Cn1c(SCCOc2ccccc2F)nc2ccccc2c1=O`, for which the potentiation is 10% (active).
Consider `O=C(CN1CCCN(S(=O)(=O)c2ccc(F)cc2)CC1)Nc1ccccc1Br`, for which the result was inactive.
On the same count and under the same terms, next, `Cc1c(CCOC(=O)c2ccccc2)sc[n+]1CC(=O)c1ccc(Br)cc1`: “inactive”; `Cc1c(N2C(=O)/C(=C/c3ccccc3)SC2=S)c(=O)n(-c2ccccc2)n1C`: “inactive”.
Take `CCOC(=O)Cc1csc(NC(=O)NC2(C(F)(F)F)Oc3cc(Cl)c(Cl)cc3O2)n1`: the result was inactive.
On to `CCCn1nc(C(=O)NC2CCCc3ccccc32)c2ccccc2c1=O` (stereo not drawn), for which the potentiation is 22% (active).
Regarding `CCOC(=O)c1c(C)n(-c2ccc(C)cc2)c2ccc(OCC(O)CNCC3CCCO3)cc12` (stereo not drawn), the result was inactive.
Still for that read-out and setting: next, `O=C(NCCCN1CCN(CCCNC(=O)c2cccc(Cl)c2)CC1)c1cccc(Cl)c1`: “inactive”; `COC(=O)[C@@]12CCCCN1[C@H](c1ccc(-c3ccc(C(C)=O)cc3)cc1)[C@@H]1C(=O)N(C)C(=O)[C@@H]12`: “inactive”.
Same read-out and setting: next, `Cc1ccc(CNC(=O)CSc2nc(=O)n3ccccc3n2)cc1`: “inactive”.
For the molecule `CCCCCCc1cc2cc(-c3nnc(-c4ccccc4O)o3)c(=O)oc2cc1O`, the potentiation is 15% (active).
Take `CCCCN(C)CCNC(=O)C1CCCN(S(=O)(=O)c2cccc3nsnc23)C1` (stereo not drawn): the result was inactive.
As for `Cc1cccc(NC(=O)CNC(=O)CN2C(=O)NC3(CCCCC3C)C2=O)c1C` (stereo not drawn), the outcome was inactive.
On to `CC(C)c1ccc(OCc2ccc(C(=O)N3CCCC3)o2)cc1`, for which the potentiation is 39% (active).
On to `COc1ccc(-n2cc(CNCc3cnc4ccccn34)c(-c3cccc(F)c3)n2)cc1`, for which the outcome was inactive.
Same read-out and setting: next, `COc1ccc(CCN2C(=S)N(C)C(=O)C2CC(=O)Nc2ccc(F)cc2)cc1` (stereo not drawn): “inactive”.
Same read-out and setting: next, `CCOC(=O)C1=NNC(C(=O)c2ccc(Cl)cc2)C1c1ccc(OC)cc1` (stereo not drawn): “inactive”; `Cc1ccc(C(C)C)c(OCCCCN2CCNCC2)c1`: “inactive”.
The same measure, in the same setting: next, `CCOC(=O)CSc1nc2ccccc2c(=O)n1C1CCCC1`: “inactive”.
For the molecule `Clc1ccc(Cl)c(OCCCCN2CCNCC2)c1`, the potentiation was 13% (active).
On to `COc1ccc(-c2cc(C(=O)N3CC(C)CC(C)C3)c3ccccc3n2)cc1` (stereo not drawn), for which the outcome was inactive.
As to `Cn1c(N2CCC(C(N)=O)CC2)nc2c1c(=O)n(Cc1ccc(Br)cc1)c(=O)n2C`, the outcome was inactive.
